Laboratory results from the supplement of paper PMC4466140.

Assays:
Test in all cases: SPOT peptide array binding signal intensity (averaged, normalized) (arbitrary units (background-subtracted, floor 0; scale differs between SH3 domains)); higher = stronger binding of the SH3 domain to the peptide
[1] = target: AgAbp1
Outline: (§1)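 Cellulose membranes carried synthetic 15-mer peptides with cysteines swapped for serines. These were incubated overnight at 4°C with 10 μg/ml of GST-fused SH3 domains from four yeast species in TBS-based blocking buffer. Binding signal, detected with anti-GST antibody and quantified in Genespotter, is the normalized, background-subtracted spot intensity averaged over replicates, in arbitrary units specific to each domain.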

[2] = target: AgBbc1
Outline: as §1

[3] = target: AgBem1-D1
Outline: as §1

[4] = target: AgBzz1-D1
Outline: as §1

[5] = target: AgBzz1-D2
Outline: as §1

[6] = target: AgCyk3
Outline: as §1

[7] = target: AgFus1
Outline: as §1

[8] = target: AgHof1
Outline: as §1

[9] = target: AgHse1
Outline: as §1

[10] = target: AgLsb1
Outline: as §1

[11] = target: AgLsb4
Outline: as §1

[12] = target: AgMyo5
Outline: as §1

[13] = target: AgNbp2
Outline: as §1

[14] = target: AgRvs167
Outline: as §1

[15] = target: AgSho1
Outline: as §1

[16] = target: AgSla1-D1-D2
Outline: as §1

[17] = target: AgSla1-D3
Outline: as §1

[18] = target: CaAbp1-D1
Outline: as §1

[19] = target: CaAbp1-D2
Outline: as §1

[20] = target: CaBbc1
Outline: as §1

[21] = target: CaBem1-D1
Outline: as §1

[22] = target: CaBzz1-D1
Outline: as §1

[23] = target: CaBzz1-D2
Outline: as §1

[24] = target: CaCyk3
Outline: as §1

[25] = target: CaFus1
Outline: as §1

[26] = target: CaHof1
Outline: as §1

[27] = target: CaHse1
Outline: as §1

[28] = target: CaLsb1
Outline: as §1

[29] = target: CaLsb4
Outline: as §1

[30] = target: CaMyo5
Outline: as §1

[31] = target: CaNbp2
Outline: as §1

[32] = target: CaRvs167
Outline: as §1

[33] = target: CaRvs167-3
Outline: as §1

[34] = target: CaSho1
Outline: as §1

[35] = target: CaSla1-D1-D2
Outline: as §1

[36] = target: CaSla1-D3
Outline: as §1

[37] = target: ScAbp1
Outline: as §1

[38] = target: ScBbc1
Outline: as §1

[39] = target: ScBem1-D1
Outline: as §1

[40] = target: ScBzz1-D1
Outline: as §1

[41] = target: ScBzz1-D2
Outline: as §1

[42] = target: ScCyk3
Outline: as §1

[43] = target: ScFus1
Outline: as §1

[44] = target: ScHof1
Outline: as §1

[45] = target: ScHse1
Outline: as §1

[46] = target: ScLsb1
Outline: as §1

[47] = target: ScLsb2
Outline: as §1

[48] = target: ScLsb3
Outline: as §1

[49] = target: ScLsb4
Outline: as §1

[50] = target: ScMyo3
Outline: as §1

[51] = target: ScMyo5
Outline: as §1

[52] = target: ScNbp2
Outline: as §1

[53] = target: ScPex13
Outline: as §1

[54] = target: ScRvs167
Outline: as §1

[55] = target: ScSho1
Outline: as §1

[56] = target: ScSla1-D1-D2
Outline: as §1

[57] = target: ScSla1-D3
Outline: as §1

[58] = target: SpAbp1-D1
Outline: as §1

[59] = target: SpBbc1
Outline: as §1

[60] = target: SpBzz1-D1
Outline: as §1

[61] = target: SpBzz1-D2
Outline: as §1

[62] = target: SpCyk3
Outline: as §1

[63] = target: SpHof1
Outline: as §1

[64] = target: SpHof1-2
Outline: as §1

[65] = target: SpHof1-3
Outline: as §1

[66] = target: SpHse1
Outline: as §1

[67] = target: SpLsb1
Outline: as §1

[68] = target: SpLsb4
Outline: as §1

[69] = target: SpMyo1
Outline: as §1

[70] = target: SpNbp2
Outline: as §1

[71] = target: SpPex13
Outline: as §1

[72] = target: SpRvs167
Outline: as §1

[73] = target: SpSla1-D1-D2
Outline: as §1

[74] = target: SpSla1-D3
Outline: as §1

VRVKKRPLIRPLNSS
SPOT peptide array binding signal intensity [1]: 450 | SPOT peptide array binding signal intensity [2]: 184 | SPOT peptide array binding signal intensity [3]: 244 | SPOT peptide array binding signal intensity [4]: 6.5 | SPOT peptide array binding signal intensity [5]: 215 | SPOT peptide array binding signal intensity [6]: 6 | SPOT peptide array binding signal intensity [7]: 223 | SPOT peptide array binding signal intensity [8]: 48.5 | SPOT peptide array binding signal intensity [9]: 646 | SPOT peptide array binding signal intensity [10]: 2.5 | SPOT peptide array binding signal intensity [11]: 81 | SPOT peptide array binding signal intensity [12]: 0.5 | SPOT peptide array binding signal intensity [13]: 220 | SPOT peptide array binding signal intensity [14]: 2.33 | SPOT peptide array binding signal intensity [15]: 53 | SPOT peptide array binding signal intensity [16]: 442 | SPOT peptide array binding signal intensity [17]: 12.8 | SPOT peptide array binding signal intensity [18]: 1520 | SPOT peptide array binding signal intensity [19]: 1190 | SPOT peptide array binding signal intensity [20]: 278 | SPOT peptide array binding signal intensity [21]: 378 | SPOT peptide array binding signal intensity [22]: 153 | SPOT peptide array binding signal intensity [23]: 101 | SPOT peptide array binding signal intensity [24]: 132 | SPOT peptide array binding signal intensity [25]: 381 | SPOT peptide array binding signal intensity [26]: 1 | SPOT peptide array binding signal intensity [27]: 15 | SPOT peptide array binding signal intensity [28]: 2 | SPOT peptide array binding signal intensity [29]: 104 | SPOT peptide array binding signal intensity [30]: 1.5 | SPOT peptide array binding signal intensity [31]: 311 | SPOT peptide array binding signal intensity [32]: 8.5 | SPOT peptide array binding signal intensity [33]: 183 | SPOT peptide array binding signal intensity [34]: 370 | SPOT peptide array binding signal intensity [35]: 534 | SPOT peptide array binding signal intensity [36]: 0.25 | SPOT peptide array binding signal intensity [37]: 138 | SPOT peptide array binding signal intensity [38]: 82 | SPOT peptide array binding signal intensity [39]: 70 | SPOT peptide array binding signal intensity [40]: 11.5 | SPOT peptide array binding signal intensity [41]: 11 | SPOT peptide array binding signal intensity [42]: 91.5 | SPOT peptide array binding signal intensity [43]: 156 | SPOT peptide array binding signal intensity [44]: 0.75 | SPOT peptide array binding signal intensity [45]: 1480 | SPOT peptide array binding signal intensity [46]: 57.8 | SPOT peptide array binding signal intensity [47]: 5.5 | SPOT peptide array binding signal intensity [48]: 312 | SPOT peptide array binding signal intensity [49]: 19 | SPOT peptide array binding signal intensity [50]: 3 | SPOT peptide array binding signal intensity [51]: 1.5 | SPOT peptide array binding signal intensity [52]: 312 | SPOT peptide array binding signal intensity [53]: 0.25 | SPOT peptide array binding signal intensity [54]: 15.5 | SPOT peptide array binding signal intensity [55]: 386 | SPOT peptide array binding signal intensity [56]: 330 | SPOT peptide array binding signal intensity [57]: 16 | SPOT peptide array binding signal intensity [58]: 388 | SPOT peptide array binding signal intensity [59]: 9.75 | SPOT peptide array binding signal intensity [60]: 150

MARRRLPDRPPNGIG
SPOT peptide array binding signal intensity [1]: 546 | SPOT peptide array binding signal intensity [2]: 428 | SPOT peptide array binding signal intensity [3]: 143 | SPOT peptide array binding signal intensity [4]: 55 | SPOT peptide array binding signal intensity [5]: 95 | SPOT peptide array binding signal intensity [6]: 16 | SPOT peptide array binding signal intensity [7]: 148 | SPOT peptide array binding signal intensity [8]: 112 | SPOT peptide array binding signal intensity [9]: 216 | SPOT peptide array binding signal intensity [10]: 158 | SPOT peptide array binding signal intensity [11]: 2490 | SPOT peptide array binding signal intensity [12]: ≤ 0 | SPOT peptide array binding signal intensity [13]: 410 | SPOT peptide array binding signal intensity [14]: 487 | SPOT peptide array binding signal intensity [15]: 636 | SPOT peptide array binding signal intensity [16]: 179 | SPOT peptide array binding signal intensity [17]: 16.5 | SPOT peptide array binding signal intensity [18]: 1170 | SPOT peptide array binding signal intensity [19]: 788 | SPOT peptide array binding signal intensity [20]: 1100 | SPOT peptide array binding signal intensity [21]: 184 | SPOT peptide array binding signal intensity [22]: 308 | SPOT peptide array binding signal intensity [23]: 102 | SPOT peptide array binding signal intensity [24]: 290 | SPOT peptide array binding signal intensity [25]: 280 | SPOT peptide array binding signal intensity [26]: 5.25 | SPOT peptide array binding signal intensity [27]: 89 | SPOT peptide array binding signal intensity [28]: 6.75 | SPOT peptide array binding signal intensity [29]: 2570 | SPOT peptide array binding signal intensity [30]: 22.5 | SPOT peptide array binding signal intensity [31]: 1660 | SPOT peptide array binding signal intensity [32]: 923 | SPOT peptide array binding signal intensity [33]: 25.5 | SPOT peptide array binding signal intensity [34]: 794 | SPOT peptide array binding signal intensity [35]: 1100 | SPOT peptide array binding signal intensity [36]: 138 | SPOT peptide array binding signal intensity [37]: 135 | SPOT peptide array binding signal intensity [38]: 126 | SPOT peptide array binding signal intensity [39]: 7 | SPOT peptide array binding signal intensity [40]: 29 | SPOT peptide array binding signal intensity [41]: 33 | SPOT peptide array binding signal intensity [42]: 22.5 | SPOT peptide array binding signal intensity [43]: 61 | SPOT peptide array binding signal intensity [44]: 53.2 | SPOT peptide array binding signal intensity [45]: 241 | SPOT peptide array binding signal intensity [46]: 434 | SPOT peptide array binding signal intensity [47]: 176 | SPOT peptide array binding signal intensity [48]: 3700 | SPOT peptide array binding signal intensity [49]: 1540 | SPOT peptide array binding signal intensity [50]: 7 | SPOT peptide array binding signal intensity [51]: ≤ 0 | SPOT peptide array binding signal intensity [52]: 523 | SPOT peptide array binding signal intensity [53]: 438 | SPOT peptide array binding signal intensity [54]: 2820 | SPOT peptide array binding signal intensity [55]: 1560 | SPOT peptide array binding signal intensity [56]: 1290 | SPOT peptide array binding signal intensity [57]: 100 | SPOT peptide array binding signal intensity [58]: 1340 | SPOT peptide array binding signal intensity [59]: 43.8 | SPOT peptide array binding signal intensity [60]: 450 | SPOT peptide array binding signal intensity [61]: 9 | SPOT peptide array binding signal intensity [62]: 221 | SPOT peptide array binding signal intensity [63]: 1210 | SPOT peptide array binding signal intensity [64]: 1530 | SPOT peptide array binding signal intensity [65]: 3040 | SPOT peptide array binding signal intensity [66]: 104 | SPOT peptide array binding signal intensity [67]: 178 | SPOT peptide array binding signal intensity [68]: 5420 | SPOT peptide array binding signal intensity [69]: 52.8 | SPOT peptide array binding signal intensity [70]: 144 | SPOT peptide array binding signal intensity [71]: 123 | SPOT peptide array binding signal intensity [72]: 1670 | SPOT peptide array binding signal intensity [73]: 393 | SPOT peptide array binding signal intensity [74]: 23
